The full data set covers some 8,800 targets. This sample favours those with a hit. About 0.5% of all pairs of compound and target were hits. Unmarked numbers belong to inactive results.

Chain of UniProt O75582 (O75582 whole entry, looked up): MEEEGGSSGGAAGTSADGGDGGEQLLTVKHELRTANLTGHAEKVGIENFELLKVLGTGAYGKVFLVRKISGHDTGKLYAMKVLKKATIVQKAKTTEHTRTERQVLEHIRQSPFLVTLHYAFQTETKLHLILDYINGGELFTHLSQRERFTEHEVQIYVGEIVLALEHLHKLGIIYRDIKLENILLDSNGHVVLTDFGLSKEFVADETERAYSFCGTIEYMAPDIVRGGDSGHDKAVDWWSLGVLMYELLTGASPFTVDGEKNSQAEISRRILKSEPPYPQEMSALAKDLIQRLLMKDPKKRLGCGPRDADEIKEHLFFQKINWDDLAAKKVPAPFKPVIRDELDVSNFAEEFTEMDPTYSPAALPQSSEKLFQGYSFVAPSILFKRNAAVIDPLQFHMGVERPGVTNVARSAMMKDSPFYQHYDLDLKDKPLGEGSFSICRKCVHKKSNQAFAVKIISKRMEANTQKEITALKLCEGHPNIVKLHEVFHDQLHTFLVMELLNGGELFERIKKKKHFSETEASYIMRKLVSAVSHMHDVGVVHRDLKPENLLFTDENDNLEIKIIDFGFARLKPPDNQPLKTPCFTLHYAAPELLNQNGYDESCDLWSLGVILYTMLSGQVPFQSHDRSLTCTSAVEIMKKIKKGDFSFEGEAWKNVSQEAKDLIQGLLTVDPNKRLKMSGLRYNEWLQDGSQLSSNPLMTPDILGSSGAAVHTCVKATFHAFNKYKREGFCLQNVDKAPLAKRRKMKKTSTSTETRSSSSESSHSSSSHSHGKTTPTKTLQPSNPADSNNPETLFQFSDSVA
Chain of UniProt P23443 (P23443 whole entry, looked up): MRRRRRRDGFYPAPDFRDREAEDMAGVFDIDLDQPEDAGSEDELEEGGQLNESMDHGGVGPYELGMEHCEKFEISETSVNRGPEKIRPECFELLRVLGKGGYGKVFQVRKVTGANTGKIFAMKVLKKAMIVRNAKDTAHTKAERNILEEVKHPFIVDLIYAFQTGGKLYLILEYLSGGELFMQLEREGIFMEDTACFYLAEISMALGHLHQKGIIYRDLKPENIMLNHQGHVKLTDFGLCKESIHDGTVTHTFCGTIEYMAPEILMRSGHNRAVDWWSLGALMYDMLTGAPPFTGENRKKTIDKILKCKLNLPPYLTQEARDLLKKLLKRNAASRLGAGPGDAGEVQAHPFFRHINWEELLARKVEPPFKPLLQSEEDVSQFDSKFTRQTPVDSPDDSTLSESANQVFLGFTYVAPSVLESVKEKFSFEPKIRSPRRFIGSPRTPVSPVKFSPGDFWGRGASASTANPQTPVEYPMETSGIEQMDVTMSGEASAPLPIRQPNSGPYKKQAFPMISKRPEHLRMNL
Chain of UniProt Q13464 (Q13464 whole entry, looked up): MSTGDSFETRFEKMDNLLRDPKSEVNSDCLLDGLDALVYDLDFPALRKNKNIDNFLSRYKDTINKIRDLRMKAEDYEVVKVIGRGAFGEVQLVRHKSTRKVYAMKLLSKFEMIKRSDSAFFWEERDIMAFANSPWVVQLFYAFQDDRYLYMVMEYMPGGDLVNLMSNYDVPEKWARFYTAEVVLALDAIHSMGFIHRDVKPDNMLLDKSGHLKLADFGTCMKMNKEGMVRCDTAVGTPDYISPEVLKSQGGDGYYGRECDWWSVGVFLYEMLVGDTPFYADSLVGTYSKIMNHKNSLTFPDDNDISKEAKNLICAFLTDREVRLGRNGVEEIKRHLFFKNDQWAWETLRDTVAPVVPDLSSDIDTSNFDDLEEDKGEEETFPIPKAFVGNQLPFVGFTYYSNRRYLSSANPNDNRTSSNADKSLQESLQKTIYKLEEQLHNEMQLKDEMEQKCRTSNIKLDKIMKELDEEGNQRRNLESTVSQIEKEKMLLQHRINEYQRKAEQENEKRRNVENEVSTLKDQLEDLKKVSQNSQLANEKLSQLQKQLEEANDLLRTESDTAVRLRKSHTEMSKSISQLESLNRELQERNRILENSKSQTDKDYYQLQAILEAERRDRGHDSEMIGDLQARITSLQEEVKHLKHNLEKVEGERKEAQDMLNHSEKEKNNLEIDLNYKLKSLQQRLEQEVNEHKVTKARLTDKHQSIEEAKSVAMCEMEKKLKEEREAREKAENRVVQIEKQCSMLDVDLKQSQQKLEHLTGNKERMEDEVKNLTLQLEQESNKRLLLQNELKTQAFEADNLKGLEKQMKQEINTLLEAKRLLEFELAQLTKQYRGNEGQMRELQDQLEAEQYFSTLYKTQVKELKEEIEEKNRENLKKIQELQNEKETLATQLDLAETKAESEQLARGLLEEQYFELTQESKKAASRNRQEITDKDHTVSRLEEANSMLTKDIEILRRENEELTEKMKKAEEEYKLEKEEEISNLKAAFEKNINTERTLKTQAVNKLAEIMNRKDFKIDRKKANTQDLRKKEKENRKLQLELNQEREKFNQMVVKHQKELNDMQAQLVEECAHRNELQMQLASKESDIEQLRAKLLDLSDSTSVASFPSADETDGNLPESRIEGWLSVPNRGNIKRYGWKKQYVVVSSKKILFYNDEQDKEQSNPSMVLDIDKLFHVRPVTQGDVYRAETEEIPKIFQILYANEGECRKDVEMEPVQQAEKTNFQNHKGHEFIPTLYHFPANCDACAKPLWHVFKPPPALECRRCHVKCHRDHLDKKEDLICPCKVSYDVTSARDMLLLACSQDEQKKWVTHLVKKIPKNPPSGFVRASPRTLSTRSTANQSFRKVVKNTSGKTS
Chain of UniProt Q9H0U4 (Q9H0U4 whole entry, looked up): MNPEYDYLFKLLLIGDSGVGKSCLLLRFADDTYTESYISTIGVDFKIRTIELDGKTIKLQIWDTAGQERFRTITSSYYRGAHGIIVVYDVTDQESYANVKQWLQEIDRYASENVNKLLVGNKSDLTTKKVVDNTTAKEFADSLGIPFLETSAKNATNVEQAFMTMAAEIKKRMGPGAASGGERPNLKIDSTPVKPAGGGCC
Chain of UniProt O94762 (O94762 whole entry, looked up): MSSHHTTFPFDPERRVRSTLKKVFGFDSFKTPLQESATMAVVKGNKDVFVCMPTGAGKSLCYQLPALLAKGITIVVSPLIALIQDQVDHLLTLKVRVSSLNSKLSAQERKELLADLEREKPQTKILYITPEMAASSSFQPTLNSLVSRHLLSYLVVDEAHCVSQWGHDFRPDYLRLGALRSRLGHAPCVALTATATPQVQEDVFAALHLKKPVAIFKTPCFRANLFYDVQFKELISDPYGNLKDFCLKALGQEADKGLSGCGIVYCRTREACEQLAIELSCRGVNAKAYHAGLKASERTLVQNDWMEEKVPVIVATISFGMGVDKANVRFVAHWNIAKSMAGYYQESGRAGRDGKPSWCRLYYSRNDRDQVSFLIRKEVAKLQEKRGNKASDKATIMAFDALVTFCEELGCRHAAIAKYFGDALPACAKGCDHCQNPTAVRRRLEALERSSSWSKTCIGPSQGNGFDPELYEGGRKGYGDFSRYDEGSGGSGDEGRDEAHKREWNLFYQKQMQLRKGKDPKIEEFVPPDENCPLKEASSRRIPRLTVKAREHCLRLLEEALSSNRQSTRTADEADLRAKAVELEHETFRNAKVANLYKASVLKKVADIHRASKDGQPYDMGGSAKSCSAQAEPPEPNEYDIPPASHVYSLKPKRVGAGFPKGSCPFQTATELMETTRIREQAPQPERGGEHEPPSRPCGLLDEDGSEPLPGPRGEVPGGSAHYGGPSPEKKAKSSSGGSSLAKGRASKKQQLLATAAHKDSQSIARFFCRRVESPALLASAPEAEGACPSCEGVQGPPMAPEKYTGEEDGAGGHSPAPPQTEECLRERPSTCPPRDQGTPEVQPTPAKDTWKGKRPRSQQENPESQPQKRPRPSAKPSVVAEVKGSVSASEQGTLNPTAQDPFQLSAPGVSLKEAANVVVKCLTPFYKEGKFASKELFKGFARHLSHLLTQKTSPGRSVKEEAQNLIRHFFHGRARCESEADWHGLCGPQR
Chain of UniProt O14730 (O14730 whole entry, looked up): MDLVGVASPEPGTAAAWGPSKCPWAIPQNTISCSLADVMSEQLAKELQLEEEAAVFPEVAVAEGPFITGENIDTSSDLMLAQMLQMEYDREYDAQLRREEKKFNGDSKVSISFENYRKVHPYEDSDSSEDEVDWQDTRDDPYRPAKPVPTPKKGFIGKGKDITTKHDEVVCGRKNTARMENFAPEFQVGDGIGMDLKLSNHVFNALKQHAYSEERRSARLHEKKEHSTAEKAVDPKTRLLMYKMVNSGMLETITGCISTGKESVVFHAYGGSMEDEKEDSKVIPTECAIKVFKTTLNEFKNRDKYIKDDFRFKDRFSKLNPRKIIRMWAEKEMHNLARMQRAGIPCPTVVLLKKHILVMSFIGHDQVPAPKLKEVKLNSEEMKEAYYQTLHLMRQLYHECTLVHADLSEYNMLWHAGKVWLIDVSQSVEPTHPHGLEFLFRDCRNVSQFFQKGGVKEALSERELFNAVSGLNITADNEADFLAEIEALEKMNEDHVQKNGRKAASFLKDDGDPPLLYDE
Chain of UniProt O43819 (O43819 whole entry, looked up): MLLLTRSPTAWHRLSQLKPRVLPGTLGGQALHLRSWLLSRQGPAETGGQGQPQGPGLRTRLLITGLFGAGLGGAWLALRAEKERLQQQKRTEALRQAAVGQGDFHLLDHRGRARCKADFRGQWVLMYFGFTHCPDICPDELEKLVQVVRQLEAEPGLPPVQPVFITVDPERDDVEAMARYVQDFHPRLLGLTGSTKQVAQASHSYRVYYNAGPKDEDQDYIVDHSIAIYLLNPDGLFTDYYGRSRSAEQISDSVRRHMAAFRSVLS
Chain of UniProt P60059 (P60059 whole entry, looked up): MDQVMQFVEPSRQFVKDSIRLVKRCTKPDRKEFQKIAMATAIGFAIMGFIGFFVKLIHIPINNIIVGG
Chain of UniProt Q00765 (Q00765 whole entry, looked up): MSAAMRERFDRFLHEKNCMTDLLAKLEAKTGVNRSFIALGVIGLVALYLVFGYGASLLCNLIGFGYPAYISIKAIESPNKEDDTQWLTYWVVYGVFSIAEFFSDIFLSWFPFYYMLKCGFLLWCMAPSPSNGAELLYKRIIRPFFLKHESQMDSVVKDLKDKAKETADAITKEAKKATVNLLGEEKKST

Compound in one assay: CN1CC[C@H](c2c(O)cc(O)c3c(=O)cc(-c4ccccc4Cl)oc23)[C@H](O)C1 [alvocidib]
As to the kind of experiment: log2 fold change, soluble protein after heating vs DMSO (PISA); higher = thermal stabilisation; K562 lysate, 10 uM; active = over 0.2 and 3.5 SD of the protein, either way, in both replicates (recomputed). In outline: (§1)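 Values give the log-two fold change in thermal stability against solvent controls, from duplicates. Crude K562 extract at 1 mg/mL protein, made by dounce homogenisation in PBS pH 7.4 with 1 mM MgCl2, was treated with 10 μM compound for 30 min. After 3 min heating across 48°C-58°C, aliquots were pooled, adjusted to 0.5% NP-40 at 4°C and centrifuged at 21,000xg for 90 min. The supernatant was measured by TMTpro 16plex LC-MS/MS with channel sums equalised.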
Take RAB21 (UniProt Q9UL25): the log2 fold change was 0.069.
On to RPS6KA5 (UniProt O75582), for which the log2 fold change is 0.193.
Same read-out and setting: for RPS26P11 (UniProt Q5JNZ5) the value was -0.216; for SATB2 (UniProt Q9UPW6), 0.047.
As to RAPGEF2, A0A2R8YGD3, the log2 fold change is -0.241.
Turning to RPN2 (UniProt P04844), the log2 fold change was -0.024.
As to RAI14 isoform 2 (UniProt Q9P0K7), the log2 fold change is 0.019.
Regarding RPS18 (UniProt P62269), the log2 fold change is -0.057.
The same measure, in the same setting: with ROCK1 (UniProt Q13464) the figure was 0.004.
The same measure, in the same setting: with RPTOR (UniProt Q8N122) the figure was 0.008.
On the same count and under the same terms, for RAB1B (UniProt Q9H0U4) the value was -0.146; for RIOK1 (UniProt Q9BRS2), 0.
As for RAE1 (UniProt P78406), the log2 fold change is -0.038.
The same measure, in the same setting: for REEP5 (UniProt Q00765) the value was -0.054; for RPLP0P6 (UniProt Q8NHW5), -0.018; for SCCPDH (UniProt Q8NBX0), -0.051.
RINT1 (UniProt Q6NUQ1): the log2 fold change is 0.041.
For SEC61G (UniProt P60059), the log2 fold change was -0.107.
For the target SEH1L isoform 1 (UniProt Q96EE3), the log2 fold change was -0.042.
Still for that read-out and setting: with RNASEH1 (UniProt O60930) the figure was 0.024.
Same read-out and setting: with RAD50 isoform 2 (UniProt Q92878) the figure was 0.023; with RIOK3 (UniProt O14730), -0.04.
Same read-out and setting: for SEC13 isoform 3 (UniProt P55735) the value was 0.107; for RAC2 (UniProt P15153), 0.047; for SEC24D isoform 2 (UniProt O94855), -0.012.
SCO2 (UniProt O43819): the log2 fold change was -0.009.
On the same count and under the same terms, with RALGAPA1 isoform 6 (UniProt Q6GYQ0) the figure was -0.102.
As to RECQL5 (UniProt O94762), the log2 fold change was 0.057.
The same measure, in the same setting: for RRAGA (UniProt Q7L523) the value was -0.122; for RPS6KB1 (UniProt P23443), -0.021.
Turning to RANBP2 (UniProt P49792), the log2 fold change is -0.001.
The same measure, in the same setting: with RCOR3 isoform 3 (UniProt Q9P2K3) the figure was -0.005; with SCD (UniProt O00767), -0.138.

Compound in another assay: CN1CCc2c(c3ccccc3n2Cc2ccc(C(=O)NO)cc2)C1 [Tubastatin A]
Described as above. Summed up: as §1
As for RAB21 (UniProt Q9UL25), the log2 fold change was 0.034.
Still for that read-out and setting: with RPS6KA5 (UniProt O75582) the figure was -0.239.
For RPS26P11 (UniProt Q5JNZ5), the log2 fold change is 0.038.
The same measure, in the same setting: for SATB2 (UniProt Q9UPW6) the value was -0.096; for RAPGEF2, A0A2R8YGD3, 0.236 (active); for RPN2 (UniProt P04844), 0.001.
The same measure, in the same setting: for RAI14 isoform 2 (UniProt Q9P0K7) the value was -0.08; for RPS18 (UniProt P62269), 0.04.
Still for that read-out and setting: for ROCK1 (UniProt Q13464) the value was 0.013; for RPTOR (UniProt Q8N122), -0.11; for RAB1B (UniProt Q9H0U4), 0.007.
Consider RIOK1 (UniProt Q9BRS2), for which the log2 fold change was 0.005.
The same measure, in the same setting: with RAE1 (UniProt P78406) the figure was -0.072.
On the same count and under the same terms, for REEP5 (UniProt Q00765) the value was -0.004.
Consider RPLP0P6 (UniProt Q8NHW5), for which the log2 fold change is 0.015.
On the same count and under the same terms, for SCCPDH (UniProt Q8NBX0) the value was 0.044; for RINT1 (UniProt Q6NUQ1), -0.083; for SEC61G (UniProt P60059), 0.063.
With SEH1L isoform 1 (UniProt Q96EE3), the log2 fold change was 0.
Same read-out and setting: for RAD50 isoform 2 (UniProt Q92878) the value was -0.137.
As to RIOK3 (UniProt O14730), the log2 fold change was -0.273 (active).
Same read-out and setting: for SEC13 isoform 3 (UniProt P55735) the value was 0.029.
Regarding RAC2 (UniProt P15153), the log2 fold change was -0.086.
For the target SEC24D isoform 2 (UniProt O94855), the log2 fold change was -0.018.
In the case of SCO2 (UniProt O43819), the log2 fold change was 0.039.
The same measure, in the same setting: for RALGAPA1 isoform 6 (UniProt Q6GYQ0) the value was 0.033; for RECQL5 (UniProt O94762), -0.053.
The same measure, in the same setting: for RRAGA (UniProt Q7L523) the value was -0.687 (active).
Same read-out and setting: for RPS6KB1 (UniProt P23443) the value was -0.184; for RANBP2 (UniProt P49792), -0.169.
As to RCOR3 isoform 3 (UniProt Q9P2K3), the log2 fold change was -0.09.
With SCD (UniProt O00767), the log2 fold change was -0.015.

Compound in a further assay: CNC(=O)C1=CC=CC=C1NC2=NC(=NC=C2Cl)NC3=C(C=C(C=C3)N4CCOCC4)OC
The description is as above. In outline: as §1
Turning to RAB21 (UniProt Q9UL25), the log2 fold change is 0.048.
On the same count and under the same terms, with RPS6KA5 (UniProt O75582) the figure was 0.009; with RPS26P11 (UniProt Q5JNZ5), -0.064; with SATB2 (UniProt Q9UPW6), -0.019.
Take RAPGEF2, A0A2R8YGD3: the log2 fold change was 0.017.
On to RPN2 (UniProt P04844), for which the log2 fold change is -0.024.
With RAI14 isoform 2 (UniProt Q9P0K7), the log2 fold change was 0.003.
Still for that read-out and setting: for RPS18 (UniProt P62269) the value was -0.021.
On the same count and under the same terms, for ROCK1 (UniProt Q13464) the value was -0.029.
Same read-out and setting: for RPTOR (UniProt Q8N122) the value was 0.036; for RAB1B (UniProt Q9H0U4), -0.016.
Consider RIOK1 (UniProt Q9BRS2), for which the log2 fold change is 0.008.
For RAE1 (UniProt P78406), the log2 fold change is 0.039.
On the same count and under the same terms, with REEP5 (UniProt Q00765) the figure was -0.056; with RPLP0P6 (UniProt Q8NHW5), -0.001.
As to SCCPDH (UniProt Q8NBX0), the log2 fold change is 0.05.
Same read-out and setting: for RINT1 (UniProt Q6NUQ1) the value was 0.011; for SEC61G (UniProt P60059), 0.09.
On the same count and under the same terms, with SEH1L isoform 1 (UniProt Q96EE3) the figure was 0.
Same read-out and setting: for RAD50 isoform 2 (UniProt Q92878) the value was 0.008; for RIOK3 (UniProt O14730), 0.029.
Take SEC13 isoform 3 (UniProt P55735): the log2 fold change is -0.024.
Regarding RAC2 (UniProt P15153), the log2 fold change was 0.082.
Still for that read-out and setting: with SEC24D isoform 2 (UniProt O94855) the figure was 0.002; with SCO2 (UniProt O43819), 0.073; with RALGAPA1 isoform 6 (UniProt Q6GYQ0), 0.007.
As for RECQL5 (UniProt O94762), the log2 fold change was -0.071.
The same measure, in the same setting: with RRAGA (UniProt Q7L523) the figure was -0.053; with RPS6KB1 (UniProt P23443), 0.115.
In the case of RANBP2 (UniProt P49792), the log2 fold change is 0.011.
The same measure, in the same setting: for RCOR3 isoform 3 (UniProt Q9P2K3) the value was -0.002; for SCD (UniProt O00767), -0.014.

For the origin of these results see the supplement of paper PMC10849652.
